LASV entry inh = blocks Lassa virus binding to or entry into cells; Lassa virus pseudotype entry inhibition, cell reporter; Potency, µM (titrated, usually from 37.9 µM), without a hit: top-dose activity change, negative = inhibition, usual class: inhibitors; 300,000 compounds, 1.2% hits; AID 540256; calls by dose curve; tested in HEK293 cells; note: potency is the fitted concentration of half-maximal effect; nearly all actives have a fitted effect of over 50% in size
MARV entry inh = Marburg virus entry inhibition; Marburg virus pseudotyped entry inhibition, cell reporter; Potency, µM (highest dose often 37.8 µM), for the others: at the highest dose activity change, negative = inhibition, actives largely listed as inhibitors; 300,000 compounds, 1.8% hits; AID 540276; calls by dose curve; tested in HEK293 cells; note: potency is the fitted concentration of half-maximal effect
HCV inhibitor = blocks hepatitis C virus; AID 651820; 340,000 compounds, 3.4% hits; Huh7.5.1 HCVcc-Cre infection, luciferase reporter, 44 h; Potency, µM (titrated, usually from 41.8 µM), without a hit: at the top dose activity change, negative = inhibition, actives largely listed as inhibitors; active = well fitted inhibition curve with a large enough effect; inconclusive = small, poorly fitted or top-dose-only effect, or another doubt; inactive = no such curve, though single readings can be large or run the other way; note: potency is the fitted concentration of half-maximal effect
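Luciferase read-out (15 sec integration) after a 15 min room-temperature substrate step quantifies HCVcc-Cre infection. Cells, 1,000 per well, had compound added 4 h post-plating, then virus at ~0.5 moi, and were cultured 44 h.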
HCMV antiviral = inhibitors of human cytomegalovirus | 410,000 compounds, 4.5% hits | AID 1259415 | activity change, negative = inhibition, % at 57.5 µM | HFF cells, HCMV-luciferase reporter, 72 h; active compounds read low; in the data active = activity change below about -60%; inconclusive = no clear call, values can overlap the other calls; inactive = above about -39%
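Human foreskin fibroblasts infected with luciferase-reporter HCMV at MOI 1 PFU/cell, compounds at two doses. Luciferase measured 72 h post infection; normalized to buffer-only basal and Salinomycin (10uM) controls.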
FMDV antiviral = antivirals against foot and mouth disease virus. 410,000 compounds, 1.2% hits. Potency, µM (series often up to 57.9 µM), for the others: at the highest dose activity change, negative = inhibition, actives largely listed as inhibitors. FMDV antiviral cell-based qHTS. AID 1159524; calls by dose curve; tested in HEK293T cells; note: read-out not given here; potency is the fitted concentration of half-maximal effect; nearly all actives have a fitted effect of over 45% in size
Active calls of the source: *; ? = inconclusive; · = no result given; + = active, no number; [ ] = remark or other dose. This is a sample that favours compounds with a hit; in the whole collection about 7.9% have one here. % is set by controls: 0 for no effect and ±100 for the full control effect.

SMILES | LASV entry inh | MARV entry inh | HCV inhibitor | HCMV antiviral | FMDV antiviral
Cc1ncc(CO)c(/C=N/NC(=S)Nc2ccc(F)cc2)c1O | ? | 14.1µM* | -19.4% | -12.1 | 0.0%
Fc1cccc(-c2nnn3c2nc(NCCc2ccccc2)c2ccccc23)c1 | 10.6%[46.1 µM] | 1.2%[46.1 µM] | · | 59.5 | 7.6%
CSC(=NC#N)N1CCN(c2ccccc2)CC1 | 11.3% | 12.3% | 19.4% | ? | 2.1%
CC(Nc1ncnc2sccc12)c1ccccc1 (centres undefined) | -11.3%[46.1 µM] | ? | 2µM* | -85.5* | ?
COc1cc(NC(=O)C2CSC3(C)CCC(=O)N23)c(OC)cc1Cl (centres undefined) | -7.4% | 16.1% | 10µM* | 3.8 | -12.1%
CCOC(=O)N1CCC(NC(=O)c2ccc(CO)c(C(=O)NC3CCN(C(=O)OCC)CC3)c2)CC1 | · | · | 9.2% | 18.3 | -4.3%
COc1ccc(C(=O)Nc2ccccc2N2CCN(C(=O)c3ccccc3)CC2)cc1Br | ? | ? | 10µM* | -6.8 | -16.4%
COc1ccc2[nH]c3c(Cl)ncnc3c2c1 | -23.1% | ? | ? | 7.5 | -19.8%
Cc1cccc(NC(=O)CCCn2c(C)c3cnn(-c4ccccc4)c(=O)c3c2C)c1C | 3.3%[46.1 µM] | 7.4%[46.1 µM] | · | -10.9 | -18.4%
Cc1ccc(S(=O)(=O)N2CCCc3cc(NC(=O)c4cccc(Cl)c4)ccc32)cc1 | -7.3%[46.1 µM] | · | · | -4.3 | 2.9%
COc1ccc(CN2C(=O)C(C)Nc3ncnc(N4CCOCC4)c32)cc1 (centres undefined) | · | · | -0.5% | -64.6* | -23.9%
CCOc1ccc(NC(=O)CN2CCN(c3ccccc3C)CC2)cc1S(=O)(=O)N1CCCC1 | -4.9% | -4.1% | ? | -2.8 | 0.4%
Cn1c(-c2cccc(Br)c2)n[nH]c1=O | -5.0% | -15.5%[46.1 µM] | -0.6% | -72.5* | -6.6%
CCc1ccc(-c2nc(CSCC(=O)N3CCN(c4ccccn4)CC3)c(C)o2)cc1 | ? | -82.4% | 15.8µM* | -18.1 | 20µM*
O=C(Nc1ccc2c(c1)OCO2)c1ccccn1 | · | · | -7.2% | 58.2 | 60.8%
Cn1c2ccccc2c(=O)c2c(=O)n(C3CCCCC3)c(-c3cccs3)nc21 | -26.1% | -28.4% | 10µM* | ? | -26.4%
CCn1c2c(c(=N)c3c1CCC3)CCCC2 | 16.3%[46.1 µM] | ? | -16.4% | -67.2* | -24.2%
Cc1cccc(Nc2ncc(NC(=O)c3cccc(F)c3)c(Nc3cccc(C)c3)n2)c1 | -1.2%[46.1 µM] | ? | · | -31.8 | -14.6%
CC(=O)Nc1nc2ccccc2n1Cc1ccccc1Cl | -9.3% | ? | -34.3% | -96.3* | ?
CC(=O)N(C)c1ccc(N=Nc2ccc3ncccc3c2)cc1 | 10µM* | ? | -27.1% | 30.0 | -14.5%
Cc1[nH]c2ccccc2c1/C=C(\C#N)C(=O)NCc1ccccc1 | ? | 11.8% | ? | 7.6 | -1.2%
O=C(C[n+]1cccc2ccccc21)c1ccccc1 | 0.1% | ? | 6.1% | 91.1 | -3.8%
CCc1cccc(NC(=O)Cn2c(=O)n(CCc3ccc(OC)c(OC)c3)c(=O)c3ccccc32)c1 | -9.4%[46.1 µM] | ? | · | -4.0 | 15.1%
O=C(CSc1nc2ccccc2nc1Cc1ccccc1)N1CCc2ccccc21 | -1.2%[46.1 µM] | · | · | -0.5 | -0.7%
Cc1cc(Cl)c(S(=O)(=O)Nc2ccon2)cc1OCC(=O)NC1CCCCC1 | 1.4% | ? | 1.0% | 13.8 | 0.0%
SMILES | LASV entry inh | MARV entry inh | HCV inhibitor | HCMV antiviral | FMDV antiviral
O=C(COC(=O)c1ccccc1C(=O)c1ccc(Cl)c([N+](=O)[O-])c1)NC1CC1 | ? | ? | 11.2µM* | -99.1* | 20µM*
COc1ccc(-n2ncc(C(=O)NCCc3ccsc3)c2C2CCN(C(=O)OC(C)(C)C)CC2)cc1 | ? | · | · | + | 10.7%
OCCN1CCN(Cc2ccc3c(c2)CN(Cc2cccn2-c2ccccn2)CCO3)CC1 | · | · | · | · | -11.8%
COc1ccc(NC(=O)Cn2nnc(-c3ccccc3NC(=O)c3ccco3)n2)cc1 | ? | 11.2µM* | ? | -23.0 | -42.8%
COc1ccc(/C=N/Nc2cc(N3CCCC3)nc(N3CCCC3)n2)cc1 | 3.16µM* | ? | 7.08µM* | -76.1* | ?
Cc1ccc(C)c(NC(=O)/C(C#N)=C/c2cn(CC(=O)NCc3ccco3)c3ccccc23)c1 | -17.1% | ? | ? | -99.5* | -7.7%
Nc1c(N(Cc2ccco2)C(=O)c2ccc(Br)cc2)c(=O)[nH]c(=O)n1Cc1ccccc1 | · | · | ? | 84.9 | 13.7%
CCOC(=O)N1CCC(NC(=O)c2cc(C(=O)Nc3ccc(OCC)cc3)ccc2CO)CC1 | -2.5% | -2.6% | -21.6% | -66.9* | ?

Screening data as filed in PubChem.
